{"source": "ChEMBL document CHEMBL5606460", "about": "“ASAP - DENV-2 NS2B-NS3 protease fluorescence single point” (2024)", "target": "Genome polyprotein (dengue virus type 2) (UniProt P29990)", "key": {"[1]": {"details": "Thailand/16681/1984, Concentration 25.0 uM, Number of replicates 1.0"}}, "note": "Hit rate of the full screen: of about 2,000 compounds, about 110 (5.5%) showed an effect of 50% or more. This excerpt belongs to a sample that is enriched for strong results."}
{"smiles": "CNS(=O)(=O)c1ccc(Oc2ccccc2Cl)cc1", "values": [{"measurement": "inhibition", "setting": "Thailand/16681/1984, Concentration 49.5 uM, Number of replicates 2.0, Standard deviation 2.6119045762628477 %", "value": -1.72, "unit": "%"}, {"measurement": "inhibition", "setting": "Thailand/16681/1984, Concentration 99.01 uM, Number of replicates 2.0, Standard deviation 1.5233102161282106 %", "value": -0.429, "unit": "%"}, {"measurement": "inhibition", "setting": "Thailand/16681/1984, Concentration 198.0 uM, Number of replicates 2.0, Standard deviation 1.4243001461587221 %", "value": 1.7, "unit": "%"}]}
{"smiles": "O=C(NCc1ccccc1)c1cc(O)ccc1NS(=O)(=O)c1ccc(Oc2ccccc2Cl)cc1", "values": [{"measurement": "inhibition", "setting": "Thailand/16681/1984, Concentration 49.5 uM, Number of replicates 2.0, Standard deviation 0.5844803568567073 %", "value": 33.5, "unit": "%"}, {"measurement": "inhibition", "setting": "Thailand/16681/1984, Concentration 99.01 uM, Number of replicates 2.0, Standard deviation 0.18145668135528656 %", "value": 55.3, "unit": "%"}, {"measurement": "inhibition", "setting": "Thailand/16681/1984, Concentration 198.0 uM, Number of replicates 2.0, Standard deviation 0.23302823954279267 %", "value": 60.6, "unit": "%"}]}
{"smiles": "Cc1cc(CO)c2cccc(Cc3ccccc3C(=O)N[C@@H](CCCN)C(=O)O)c2n1", "values": [{"measurement": "inhibition", "setting": "Thailand/16681/1984, Concentration 49.95 uM, Number of replicates 2.0, Standard deviation 1.450239339781055 %", "value": -9.67, "unit": "%"}, {"measurement": "inhibition", "setting": "Thailand/16681/1984, Concentration 99.9 uM, Number of replicates 2.0, Standard deviation 1.946109361538337 %", "value": 0.782, "unit": "%"}]}
{"smiles": "CCOC(=O)c1cc(CNCc2nnc3ccccn23)[nH]n1", "values": [{"measurement": "inhibition", "setting": "Thailand/16681/1984, Concentration 49.5 uM, Number of replicates 2.0, Standard deviation 0.017813955579008514 %", "value": 6.64, "unit": "%"}, {"measurement": "inhibition", "setting": "Thailand/16681/1984, Concentration 99.01 uM, Number of replicates 2.0, Standard deviation 0.5926797733534107 %", "value": 7.63, "unit": "%"}, {"measurement": "inhibition", "setting": "Thailand/16681/1984, Concentration 198.0 uM, Number of replicates 2.0, Standard deviation 1.0587355780894199 %", "value": 6.43, "unit": "%"}]}
{"smiles": "Cc1cc(CO)c2cccc(CC(=O)N[C@H](Cc3c[nH]cn3)C(=O)O)c2n1", "values": [{"measurement": "inhibition", "setting": "Thailand/16681/1984, Concentration 49.95 uM, Number of replicates 2.0, Standard deviation 0.5871204354474296 %", "value": 9.25, "unit": "%"}, {"measurement": "inhibition", "setting": "Thailand/16681/1984, Concentration 99.9 uM, Number of replicates 2.0, Standard deviation 0.6044303147182479 %", "value": 24.8, "unit": "%"}]}
{"smiles": "O=Cc1ccc(N2CCC(C(=O)N3CCN(Cc4ccc(Cl)nc4)CC3)CC2)cc1", "values": [{"measurement": "inhibition", "setting": "[1]", "value": 10.1, "unit": "%"}]}
{"smiles": "C[C@H](NC(=O)C1CCN(c2ccc(C=O)cc2)CC1)c1cccc(C(F)(F)F)c1", "values": [{"measurement": "inhibition", "setting": "[1]", "value": 11, "unit": "%"}]}
{"smiles": "O=Cc1ccc(N2CCC(C(=O)N[C@H]3C[C@@H]3c3ccc(F)c(F)c3)CC2)cc1", "values": [{"measurement": "inhibition", "setting": "[1]", "value": 12.2, "unit": "%"}]}
{"smiles": "O=Cc1ccc(N2CCC(C(=O)NCc3ccccc3OC(F)(F)F)CC2)cc1", "values": [{"measurement": "inhibition", "setting": "[1]", "value": 12.7, "unit": "%"}]}
{"smiles": "O=Cc1ccc(N2CCC(C(=O)Nc3ccc(Oc4ccc(Cl)cc4)cc3)CC2)cc1", "values": [{"measurement": "inhibition", "setting": "[1]", "value": 3.01, "unit": "%"}]}
{"smiles": "O=C(c1cc2ccccc2[nH]1)N1CCC[C@H](c2c[nH]c3ncccc23)C1", "values": [{"measurement": "inhibition", "setting": "Thailand/16681/1984, Concentration 49.5 uM, Number of replicates 2.0, Standard deviation 0.6846779142829902 %", "value": 3.74, "unit": "%"}, {"measurement": "inhibition", "setting": "Thailand/16681/1984, Concentration 99.01 uM, Number of replicates 2.0, Standard deviation 0.6286192340156203 %", "value": 6.35, "unit": "%"}, {"measurement": "inhibition", "setting": "Thailand/16681/1984, Concentration 198.0 uM, Number of replicates 2.0, Standard deviation 0.39513209958624096 %", "value": 4.86, "unit": "%"}]}
{"smiles": "O=Cc1ccc(N2CCC(C(=O)N3CCO[C@@H](c4ccccc4)C3)CC2)cc1", "values": [{"measurement": "inhibition", "setting": "[1]", "value": 8.68, "unit": "%"}]}
{"smiles": "Cc1cc(CO)c2cccc(Cc3cccc(C(=O)NCCN4CCOCC4)c3)c2n1", "values": [{"measurement": "inhibition", "setting": "Thailand/16681/1984, Concentration 49.95 uM, Number of replicates 2.0, Standard deviation 1.1800261159088588 %", "value": -8.12, "unit": "%"}, {"measurement": "inhibition", "setting": "Thailand/16681/1984, Concentration 99.9 uM, Number of replicates 2.0, Standard deviation 0.7869239771342965 %", "value": -3.46, "unit": "%"}]}
{"smiles": "O=C(NCC1(c2ccncc2F)CCC1)[C@@]1(c2ccc(F)cc2)CCCNC1", "values": [{"measurement": "inhibition", "setting": "Thailand/16681/1984, Concentration 49.5 uM, Number of replicates 2.0, Standard deviation 0.9074685157350926 %", "value": -2.89, "unit": "%"}, {"measurement": "inhibition", "setting": "Thailand/16681/1984, Concentration 99.01 uM, Number of replicates 2.0, Standard deviation 1.7740222143666056 %", "value": -1.32, "unit": "%"}, {"measurement": "inhibition", "setting": "Thailand/16681/1984, Concentration 198.0 uM, Number of replicates 2.0, Standard deviation 1.670161679604597 %", "value": -0.296, "unit": "%"}]}
{"smiles": "Cc1cc(CO)c2cccc(CC(=O)N[C@@H](C)C(N)=O)c2n1", "values": [{"measurement": "inhibition", "setting": "Thailand/16681/1984, Concentration 49.95 uM, Number of replicates 2.0, Standard deviation 0.6764350022386235 %", "value": -6.74, "unit": "%"}, {"measurement": "inhibition", "setting": "Thailand/16681/1984, Concentration 99.9 uM, Number of replicates 2.0, Standard deviation 0.17585957987303982 %", "value": -4.59, "unit": "%"}]}
{"smiles": "Cc1cc(CO)c2cccc(Cc3cccc(C(=O)N[C@@H](CCCN)C(=O)O)c3)c2n1", "values": [{"measurement": "inhibition", "setting": "Thailand/16681/1984, Concentration 49.95 uM, Number of replicates 2.0, Standard deviation 0.7049975000059713 %", "value": -1.78, "unit": "%"}, {"measurement": "inhibition", "setting": "Thailand/16681/1984, Concentration 99.9 uM, Number of replicates 2.0, Standard deviation 0.2824297407941699 %", "value": 11.7, "unit": "%"}]}
{"smiles": "Cc1cc(CO)c2cccc(Cc3cccc(C(=O)N[C@@H](CCC(N)=O)C(=O)O)c3)c2n1", "values": [{"measurement": "inhibition", "setting": "Thailand/16681/1984, Concentration 49.95 uM, Number of replicates 2.0, Standard deviation 0.9076569964416333 %", "value": 26.5, "unit": "%"}, {"measurement": "inhibition", "setting": "Thailand/16681/1984, Concentration 99.9 uM, Number of replicates 2.0, Standard deviation 0.5346782919570826 %", "value": 79, "unit": "%"}]}
{"smiles": "Cc1cc(CO)c2cccc(CC(=O)N[C@@H](CCC(N)=O)C(=O)O)c2n1", "values": [{"measurement": "inhibition", "setting": "Thailand/16681/1984, Concentration 49.95 uM, Number of replicates 2.0, Standard deviation 0.1031646955614498 %", "value": 95.6, "unit": "%"}, {"measurement": "inhibition", "setting": "Thailand/16681/1984, Concentration 99.9 uM, Number of replicates 2.0, Standard deviation 0.012461980167701147 %", "value": 98.7, "unit": "%"}]}
{"smiles": "Cc1cc(CO)c2cccc(Cc3ccccc3C(=O)N[C@@H](CCC(N)=O)C(=O)O)c2n1", "values": [{"measurement": "inhibition", "setting": "Thailand/16681/1984, Concentration 49.95 uM, Number of replicates 2.0, Standard deviation 0.9816783263695582 %", "value": 12.6, "unit": "%"}, {"measurement": "inhibition", "setting": "Thailand/16681/1984, Concentration 99.9 uM, Number of replicates 2.0, Standard deviation 0.9155644195718532 %", "value": 39.4, "unit": "%"}]}
{"smiles": "Cc1cc(CO)c2cccc(Cc3cccc(C(=O)N[C@@H](CCN)C(=O)O)c3)c2n1", "values": [{"measurement": "inhibition", "setting": "Thailand/16681/1984, Concentration 49.95 uM, Number of replicates 2.0, Standard deviation 0.6194784255105775 %", "value": -9.07, "unit": "%"}, {"measurement": "inhibition", "setting": "Thailand/16681/1984, Concentration 99.9 uM, Number of replicates 2.0, Standard deviation 14.524673907807347 %", "value": 0.432, "unit": "%"}]}
{"smiles": "OB1CCc2c(cccc2N2CC[C@@H](O)C2)O1", "values": [{"measurement": "inhibition", "setting": "Thailand/16681/1984, Concentration 49.5 uM, Number of replicates 2.0, Standard deviation 2.1653827241885084 %", "value": -1.07, "unit": "%"}, {"measurement": "inhibition", "setting": "Thailand/16681/1984, Concentration 99.01 uM, Number of replicates 2.0, Standard deviation 1.9510885480745654 %", "value": -0.363, "unit": "%"}, {"measurement": "inhibition", "setting": "Thailand/16681/1984, Concentration 198.0 uM, Number of replicates 2.0, Standard deviation 2.0113725552722737 %", "value": 1.02, "unit": "%"}]}
{"smiles": "Cc1nnccc1Cn1cc(C2CCNCC2)c(C)n1", "values": [{"measurement": "inhibition", "setting": "Thailand/16681/1984, Concentration 49.5 uM, Number of replicates 2.0, Standard deviation 1.059758229221688 %", "value": -5.29, "unit": "%"}, {"measurement": "inhibition", "setting": "Thailand/16681/1984, Concentration 99.01 uM, Number of replicates 2.0, Standard deviation 7.779121042682183 %", "value": 2.01, "unit": "%"}, {"measurement": "inhibition", "setting": "Thailand/16681/1984, Concentration 198.0 uM, Number of replicates 2.0, Standard deviation 1.1444678313445817 %", "value": -3.21, "unit": "%"}]}
